CYP2C9 act = increases human cytochrome P450 2C9 activity. P11712. recombinant CYP2C9, luciferin-H conversion, luminescence; hits give high values; factor 1 = untreated enzyme, 0 = blocked. activation factor at 5 µM. 96,000 compounds, 1.4% hits. AID 1024;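 active = activation factor of 2 or more for CYP2C9 at a 5 µM dose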
CYP2C9 inh = blocks human cytochrome P450 2C9; P11712; CYP2C9 Supersomes, luciferin-H conversion, luminescence; inhibition, % at 5 µM; 96,000 compounds, 20% hits; AID 777;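 active = blocking of liver enzyme CYP2C9 beyond about 50% at 5 µM, limit read from the data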
CYP2C19 act = increases human CYP2C19 enzyme activity | 96,000 tested, under 10 active | P33261 | recombinant CYP2C19, luciferin-H EGE luminescence; hits give high values; 0 = fully inhibited enzyme, 1 = untreated enzyme | activation factor at 5 µM | AID 1025;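 active = activation factor of at least 2 at 5 µM in the primary screen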
Target sequence (P33261 whole entry, looked up): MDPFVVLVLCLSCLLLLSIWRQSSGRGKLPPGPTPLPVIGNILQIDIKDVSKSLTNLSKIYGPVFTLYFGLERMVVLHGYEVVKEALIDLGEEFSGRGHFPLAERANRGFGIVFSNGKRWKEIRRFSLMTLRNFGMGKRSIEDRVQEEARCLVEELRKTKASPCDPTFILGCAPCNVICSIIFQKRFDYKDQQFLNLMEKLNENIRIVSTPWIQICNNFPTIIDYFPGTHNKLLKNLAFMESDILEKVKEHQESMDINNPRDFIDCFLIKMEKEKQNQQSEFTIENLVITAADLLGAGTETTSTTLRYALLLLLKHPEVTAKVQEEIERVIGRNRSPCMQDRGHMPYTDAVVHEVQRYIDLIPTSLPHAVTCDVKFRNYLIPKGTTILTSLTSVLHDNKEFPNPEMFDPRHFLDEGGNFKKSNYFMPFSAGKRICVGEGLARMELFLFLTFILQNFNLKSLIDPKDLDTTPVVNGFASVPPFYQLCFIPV
CYP2C19 inhib = human CYP2C19 inhibition. inhibition, % at 5 µM. CYP2C19 Supersomes, luciferin-H EGE luminescence, 30 min. 96,000 compounds, 21% hits;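 active = CYP2C19 inhibition above a set limit at 5 µM in the primary screen, cut at about 50% in these data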
PostGolgi yeast = growth inhibition of a yeast mutant, post-Golgi transport screen; post-Golgi transport phenotypic cell assay; inhibition, % at 10 µM; 98,000 compounds, 0.9% hits; AID 739;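 also: yeast cells grown in 1536-well plates; yeast grown about 18 h at 30C before absorbance read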
PostGolgi ctrl = growth of the yeast control strain, post-Golgi counter-screen. 98,000 compounds, 5% hits. inhibition, % at 10 µM. AID 738. efflux-deficient yeast background strain, growth absorbance A615, 16 h
Hits are given with their value; – = inactive; · = no result given. Compounds with a hit are over-represented: about 32% of the library has one in this group of screens. Rule as the data show it, unless noted: active = inhibition above about 30%; inactive = the rest.

SMILES	CYP2C9 act	CYP2C9 inh	CYP2C19 act	CYP2C19 inhib	PostGolgi yeast	PostGolgi ctrl
Cn1c(=O)c2c(nc(SCc3ccccn3)n2C)n(C)c1=O	–	–	–	–	·	·
COc1nc(N)c(S(=O)(=O)c2ccccc2)cc1C#N	2.4	–	–	–	–	–
Cc1cccc(OCC(=O)Nc2cccc(-c3nnc(-c4ccccc4)o3)c2)c1C	–	90.2	–	74.1	–	–
CC(=O)Nc1c(C(=O)N2CCCCCC2)cnn1-c1ccccc1	–	–	–	–	–	–
CCN(CC)C(=O)/C(=C\c1ccc(Br)cc1)NC(=O)c1ccccc1OC	–	73.3	–	–	–	–
COc1ccc(CN2CCN(c3ncccn3)CC2)c(OC)c1	–	–	–	–	–	41.8
COc1ccccc1N(C(C)=O)C1SC(=O)N(c2ccccc2)C1=O (configuration not stated)	–	–	–	53.7	–	–
Cn1c(CO)cnc1SCc1c(Cl)cccc1Cl	–	–	–	82	–	–
Cc1csc(NC(=O)CSc2nc3ccccc3s2)n1	–	–	–	–	–	–
Cc1cc2oc(C(=O)N(Cc3ccccc3)C3CCS(=O)(=O)C3)cc(=O)c2cc1Cl (configuration not stated)	–	80	–	62	–	–
COC(=O)c1cccc(NC(=O)CSc2nnnn2C)c1	–	–	–	–	–	–
O=C(Nc1ccc2[nH]c3c(c2c1)CCCC3)c1ccco1	–	–	–	–	–	–
CCOc1ccc(S(=O)(=O)N2CCN(S(=O)(=O)c3ccc(OCC)cc3)C(C)C2)cc1 (configuration not stated)	–	–	–	–	·	·
Cc1cc2ccccc2n1CCNC(=O)C1CCCCC1	–	–	–	68	–	–
CCN(CC)c1ccc(CN(C(=O)c2cc(OC)c(OC)c(OC)c2)C2CCS(=O)(=O)C2)cc1 (configuration not stated)	–	–	–	–	–	–
Nc1nc(CSc2ncn(-c3ccccc3)n2)cs1	–	–	–	81.9	–	–
O=C(CCc1ccccc1)n1nc(-c2ccco2)nc1SCc1ccccc1	–	–	–	–	–	–
CCCOC(=O)CCn1c(=S)oc2ccccc21	–	–	–	90	–	–
c1ccc(Nc2nn[nH]n2)cc1	–	–	–	–	–	–
COc1ccc2[nH]c(=O)c(CNC3CCCCC3)cc2c1	–	–	–	–	–	–
Cc1ccccc1-c1nc2sc3c(c2c(=O)n1N)CCCC3	–	–	–	–	–	–
O=C(Nc1ccc(-n2cnnn2)cc1)C1CCCN1C(=O)NC1CCCCC1 (configuration not stated)	–	59	–	66	–	–
CCc1cccc(NC(=O)c2snc3c(=O)[nH]cnc23)c1	–	–	–	–	–	–
O=C1c2ccsc2SCCN1Cc1ccc(Cl)cc1Cl	–	–	–	53	–	–
O=C(C1CCCN(Cc2ccccc2Br)C1)N1CCCCC1 (configuration not stated)	–	–	–	–	–	–
SMILES	CYP2C9 act	CYP2C9 inh	CYP2C19 act	CYP2C19 inhib	PostGolgi yeast	PostGolgi ctrl
CCCCNc1nc(-c2ccccc2)nc(-n2ccnc2)n1	–	85.2	–	85.7	–	–
Oc1ccc(Br)cc1/C=N/N1CCN(Cc2ccccc2)CC1	–	–	–	–	–	–
COCCNS(=O)(=O)c1ccc(SC)cc1	–	–	–	–	–	–
Clc1ccc(Cn2ncc3c(NCCN4CCOCC4)ncnc32)cc1	–	–	–	–	–	–
O=C(OC(C(=O)NC1CCCC1)c1ccncc1)C1=Cc2ccccc2OC1 (configuration not stated)	–	73.5	–	89.1	–	–
Cc1ccc(NC(=O)C2CCCN(S(=O)(=O)c3cnc[nH]3)C2)cc1F (configuration not stated)	–	87	–	94	–	–
Cc1cccc(NC(=O)C2CCCN2C(=O)OCC(C)C)c1 (configuration not stated)	–	–	–	–	–	–
CC12CCC(C(=O)N3CCc4ccccc43)(CC1=O)C2(C)C (configuration not stated)	–	58	–	–	–	–
CCn1c(O)c(/C=N/n2cnnc2)sc1=S	–	54	–	62	–	30
Cc1ccc(CNC(=O)C2CC(c3cccc([N+](=O)[O-])c3)=NO2)o1 (configuration not stated)	–	–	–	–	–	–
CCCCn1c(SCC(=O)Nc2cc(NC(=O)c3ccco3)ccc2C)nc2ccccc2c1=O	–	75	–	72	–	–
CCOc1nc2ccccc2nc1C	–	–	–	–	–	–
CCOC(=O)CSc1cc(=O)n(CC)c2ccccc12	–	–	–	–	–	–
COc1ccc(-c2cc(C(=O)OC3CCOC3=O)c3ccccc3n2)cc1 (configuration not stated)	–	96.2	–	–	–	–
Cc1ccc(S(=O)(=O)N(C)CC(=O)Nc2nc3ccccc3s2)cc1	–	–	–	–	–	–
COc1cccc(OCC(O)CO)c1 (configuration not stated)	–	–	–	–	–	–
COc1ccccc1C(=O)Nn1cnc2ccccc2c1=O	–	–	–	–	–	–
CCOC(=O)C(C(=O)NCc1cccc(OC)c1)c1ncc(C(F)(F)F)cc1Cl (configuration not stated)	–	–	–	–	–	–
Cc1nc(SCC(=O)Nc2ccc(F)cc2)c2oc3ccccc3c2n1	–	84	–	–	–	–
O=c1c2ccccc2nc(SCc2cccc(F)c2)n1Cc1ccco1	–	69.4	–	–	–	30.7
COc1cc(NC(=O)C2CCCN(S(=O)(=O)c3cnc[nH]3)C2)cc(OC)c1 (configuration not stated)	–	88	–	–	–	–
O=c1c2ccccc2sc2nc(C3CCCCC3)n(Cc3ccco3)c(=O)c12	–	–	–	–	47	50
Cc1cc(-n2nc(C)cc2C)nc(NS(=O)(=O)c2ccccc2Cl)n1	–	52	–	–	–	–
O=C(C[n+]1ccc(C(=O)N/N=C/c2ccc(Br)cc2)cc1)c1ccccc1	–	–	–	74	–	–
Cc1ccc(CNC(=O)c2oc3ccc(S(=O)(=O)N4CCOCC4)cc3c2C)cc1	–	–	–	–	–	–
SMILES	CYP2C9 act	CYP2C9 inh	CYP2C19 act	CYP2C19 inhib	PostGolgi yeast	PostGolgi ctrl
CC(C)C(NC(=O)COc1ccc2ccccc2c1)C(=O)N/N=C/C=C/c1ccccc1 (configuration not stated)	–	–	–	–	–	–
CC(=O)N1CCN=C1SCc1ccc(C)cc1	–	–	–	–	–	–
Cc1ccc(CNC(=O)CCNC(=O)Cn2ccc3ccccc3c2=O)o1	–	–	–	–	–	–
CCCCOc1ccc(-c2nnn(C(C)C(=O)OCC)n2)cc1 (configuration not stated)	–	68	–	–	–	–
O=C(N1CCCC1)n1c(Cc2ccccc2)nc2ccccc21	–	–	–	–	–	–
COCCOC(=O)C1=C(C)NC(=O)NC1c1ccc(OC(=O)c2ccco2)c(OC)c1 (configuration not stated)	–	–	–	–	–	–
COc1ccc(COc2ccsc2C(=O)Nc2ccc(Cl)cc2)cc1	–	59	–	–	–	–
CCOC(=O)c1ccc(S(=O)(=O)N2CCC(C(=O)O)CC2)cc1	–	–	–	–	–	–
Cc1ccccc1CSCC(=O)N/N=C/c1cccs1	–	–	–	61	–	–
